Experimental data reported in PubChem BioAssay.
Calls of active or inactive are those of the source. Unless noted, no rule for the calls is given here.

Key:
[1] = system: XIP peptide (Xip251-270) binding; experiment: small-molecule binders of XIP peptide, primary screen, biochemical, small-molecule microarray, fluorescence 635/667 nm, 0.1 µg/mL protein (AID 1182); settings: fluorescent protein binding, 635 nm, higher = more signal, called active from +8 up or from −8 down
XIP peptide (Xip251-270) = experiment: small-molecule binders of XIP peptide, primary screen, biochemical, small-molecule microarray, fluorescence 635/667 nm, 0.5 µg/mL protein (AID 1183); settings: small-molecule microarray binding, fluorescence 635 nm; higher = more signal
[2] = Plasmodium falciparum growth inhibition, primary screen, strain 3D7, DAPI fluorescence, 100 nL (AID 1184);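 also: parasites grown inside human red blood cells in medium with human serum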; settings: P. falciparum 3D7 growth, 3 d, higher = more signal
[3] = target: Homeobox protein Hox-A13 (Mus musculus) (UniProt Q62424); experiment: inhibitors of HoxA13-DNA binding, primary screen, biochemical, fluorescence polarization, labeled oligonucleotide (AID 1185); settings: 15 min, higher = more signal, called active from +8 up or from −8 down
Sequence of Homeobox protein Hox-A13 (Mus musculus) (Q62424 whole entry, looked up): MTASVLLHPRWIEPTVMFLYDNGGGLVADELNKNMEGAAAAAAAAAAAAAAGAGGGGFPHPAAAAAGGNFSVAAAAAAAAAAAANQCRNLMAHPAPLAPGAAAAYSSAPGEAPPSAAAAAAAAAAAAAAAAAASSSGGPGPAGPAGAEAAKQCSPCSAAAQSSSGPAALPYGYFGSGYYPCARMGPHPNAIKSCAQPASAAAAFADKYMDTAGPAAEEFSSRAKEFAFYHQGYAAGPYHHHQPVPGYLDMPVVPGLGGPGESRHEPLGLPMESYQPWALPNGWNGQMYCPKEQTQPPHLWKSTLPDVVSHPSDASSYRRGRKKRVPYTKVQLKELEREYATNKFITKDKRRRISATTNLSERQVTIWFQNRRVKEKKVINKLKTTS

[4] = inhibitors of hydroxyurea-induced Chk1 phosphorylation, primary screen, imaging, HeLa, phospho-Chk1 antibody, percent positive cells (AID 1186); settings: hydroxyurea-induced phospho-Chk1 immunofluorescence imaging, higher = more signal
[5] = inhibitors of hydroxyurea-induced Chk1 phosphorylation, primary screen, imaging, HeLa, phospho-Chk1 nuclear intensity (AID 1187); settings: hydroxyurea-induced phospho-Chk1 immunofluorescence imaging, higher = more signal

SMILES | composite z-score [1] | composite z-score (XIP peptide (Xip251-270)) | z-score [2] | z-score [3] | z-score [4] | z-score [5]
COCCOC(=O)N1C(=O)[C@@]2(c3cc(C#CC4=CCCCC4)ccc31)[C@H](c1ccccc1OCCO)N1[C@H](c3ccccc3)[C@H](c3ccccc3)OC(=O)[C@H]1[C@@H]2C(=O)N1CCCCCCC1 | 0.549 (inactive) | 0.688 | -2.05 | 4.13 (inactive) | 0.234 (inactive) | 0.347 (inactive)
CC(C)C(=C=CC[C@H](O)c1cccc(OCCO)c1)C[C@H](O)c1cc(Cl)cc(Cl)c1O | -0.41 (inactive) | 0.594 | -0.487 | -4.22 (inactive) | -0.568 (inactive) | 0.228 (inactive)
Cc1ccc(S[C@]2(C(=O)NCC(F)(F)F)CC(=O)N(Cc3ccccc3)[C@@H]2c2ccc(CO)cc2I)cc1 | -0.0862 (inactive) | 0.442 | 0.15 | -3.68 (inactive) | 0.475 (inactive) | 0.554 (inactive)
Cc1cc(C)c(C(O)C2C=CC3C(=O)N(c4ccccc4)C(=O)C3N2Nc2ccc(C(C)C)cc2)c(C)c1 (stereo unspecified) | 1.21 (inactive) | 0.736 | -0.701 | -3.21 (inactive) | 0.609 (inactive) | 0.335 (inactive)
C[N+](C)(C)CCCC[C@@H]1NC(=O)[C@H]2C[C@@H](C(=O)NCCCCCCN)[C@@H](c3ccc(O)cc3)N2C1=O | -0.465 (inactive) | 0.825 | -0.104 | -1.61 (inactive) | 0.181 (inactive) | 0.0555 (inactive)
COCCOC(=O)N1C(=O)[C@@]2(c3cc(C#CC4=CCCCC4)ccc31)[C@H](C(N)=O)[C@H]1C(=O)O[C@H](c3ccccc3)[C@H](c3ccccc3)N1[C@@H]2c1ccccc1OCCO | 0.859 (inactive) | 0.823 | -2.03 | -1.26 (inactive) | -0.176 (inactive) | -0.46 (inactive)
[N-]=[N+]=NCc1ccccc1C[C@@]1(C(=O)NCc2ccccc2)N=C(c2ccc(OCCCO)cc2)O[C@@H]1c1ccccc1N=[N+]=[N-] | 0.047 (inactive) | 0.558 | -2.37 | 0.321 (inactive) | -0.299 (inactive) | -0.147 (inactive)
CC(C)Cc1ccc(CN2CC[C@@H](NC(=O)Nc3ccccc3)C2)cc1 | -0.243 (inactive) | -0.238 | -1.51 | 0.339 (inactive) | 0.146 (inactive) | 0.459 (inactive)
CCOC(=O)C[C@H]1[C@H](OC(=O)c2cc3ccccc3oc2=O)[C@@H](NC(=O)c2ccc(-c3ccccc3)cc2)c2cc(OCCCO)ccc2N1C(=O)c1ccccc1 | 0.411 (inactive) | 0.701 | -1.95 | 0.455 (inactive) | 0.443 (inactive) | 0.769 (inactive)
COc1ccc(NC(=O)O[C@H]2[C@H](OC(=O)Nc3ccccc3)[C@@H](OC(=O)Nc3ccccc3)[C@@H](OC)O[C@@H]2CO)cc1 | 0.551 (inactive) | 0.925 | -2.47 | -6.22 (inactive) | -0.454 (inactive) | -0.429 (inactive)
CC1=C([C@H](O)CCc2ccccc2)[C@H](CO)[C@@H]2C(=O)N(C)C(=O)[C@@H]2C1 | -0.0688 (inactive) | 0.389 | 0.306 | -4.05 (inactive) | -0.296 (inactive) | -0.528 (inactive)
[N-]=[N+]=NCc1ccccc1C[C@]1(C(N)=O)N=C(c2ccc(OCCCO)cc2)O[C@H]1c1ccccc1 | 0.594 (inactive) | 0.692 | -1.42 | -6.49 (inactive) | 0.0449 (inactive) | 0.43 (inactive)
O=C1O[C@H](c2ccccc2)[C@H](c2ccccc2)N2[C@H]1[C@@H](C(=O)Nc1nc3ccccc3s1)[C@]1(C(=O)Nc3ccc(C#CCCO)cc31)[C@H]2c1ccc(O)cc1 | 0.25 (inactive) | 0.625 | 0.902 | -1.02 (inactive) | -0.334 (inactive) | -0.376 (inactive)
CC(C)C[C@@H]1NC(=O)[C@@H]2C[C@H](C(=O)NCCCCN(C)C)[C@H](c3cccc(OCCO)c3)N2C1=O | 0.36 (inactive) | 0.755 | -0.192 | -3.41 (inactive) | -0.232 (inactive) | -0.455 (inactive)
OCCCC1=CC(c2ccc(CN3CCCC3)cc2)N(Cc2sc3ccccc3c2Cl)CC1 (stereo unspecified) | 0.705 (inactive) | 0.797 | -3.1 | -1.38 (inactive) | -0.186 (inactive) | -0.276 (inactive)
CC1=C[C@@]2(CO)C(=O)[C@]3(CO3)[C@@H]1[C@H]1[C@]2(C)C=C(CO)C(=O)[C@]12CO2 | 0.188 (inactive) | 0.454 | -1.27 | -4.58 (inactive) | -0.441 (inactive) | -0.35 (inactive)
COC(=O)C1=CC(CCCO)=CC(C2CC2)N(C)C=C1C(=O)OC (stereo unspecified) | 0.473 (inactive) | 0.16 | 0.493 | -6.16 (inactive) | -0.68 (inactive) | -1.04 (inactive)
COc1cc2c(cc1O)C(C)N(Cc1ccc([N+](=O)[O-])o1)CC2 (stereo unspecified) | 0.563 (inactive) | 0.962 | -1.2 | -6.22 (inactive) | 0.0111 (inactive) | 0.264 (inactive)
COCCOC(=O)N1C(=O)[C@@]2(c3cc(C#Cc4ccc(OC)cc4)ccc31)[C@H](C(=O)Nc1nc3ccccc3s1)[C@H]1C(=O)O[C@H](c3ccccc3)[C@H](c3ccccc3)N1[C@@H]2c1ccc(O)cc1 | -0.363 (inactive) | 0.748 | -1.89 | -0.829 (inactive) | -0.519 (inactive) | -0.999 (inactive)
CCCCC(=C=CC[C@@H](O)c1ccccc1OCCO)C[C@@H](O)COCc1ccccc1 | -0.175 (inactive) | 0.868 | -1.67 | -4.72 (inactive) | 0.193 (inactive) | 1.06 (inactive)
CC(=O)NCCCC[C@@H]1NC(=O)[C@H]2C[C@@H](C(=O)NCCCC[N+](C)(C)C)[C@@H](c3cccc(OCCO)c3)N2C1=O | 2.02 (inactive) | 0.823 | -0.207 | -1.96 (inactive) | 0.0751 (inactive) | 0.341 (inactive)
